# In PubChem BioAssay (Tox21):
# Values joined by “and” are separate entries in the source; they are usually repeats but may differ in a detail not shown here. Identical values can stand only once. Results filed as inconclusive are left out. Entries that show only a call come without a potency. Values without a mark were called inactive. Active and inactive are the calls of the source. Calls come from the whole dose curve; as a rule, active = well fitted cell-killing curve with a large enough effect in the repeat runs; inconclusive = weak or mixed curves; inactive = no such curve, though single readings can be large or run the other way.
# Assay: qHTS assay to identify small molecule agonists of the peroxisome proliferator-activated receptor delta (PPARd) signaling pathway - cell viability counter screen (AID 743211); note: nearly all actives have a fitted effect of over 55% in size
# Settings: PPARd-bla HEK293H viability, CellTiter-Glo luminescence, 17 h; series mostly up to 62.6 µM; activity change, negative = cytotoxicity: at the top concentration
# From the text: U.S. Tox21 Program National Center for Advancing Translational Sciences [NCATS] NIH Chemical Genomics Center [NCGC] U.S. Environmental Protection Agency [EPA] National Institutes of Environmental Health Sciences [NIEHS] National Toxicology Program [NTP] U.S. Food and Drug Administration [FDA] Tox21 Assay Overview: The peroxisome proliferator-activated receptors (PPARs) are lipid-activated transcription factors of the nuclear receptor superfamily with three distinct subtypes namely PPAR alpha, PPAR delta (PPARd) and PPAR gamma. All these subtypes heterodimerizes with Retinoid X receptor (RXR) and have different physiological functions. […] To identify the compounds that activate PPAR-delta signaling, GeneBLAzer PPAR delta UAS-bla HEK293H cell line (Invitrogen, Carlsbad, CA, USA) containing a beta-lactamase reporter gene under the control of an Upstream Activator Sequence (UAS) was used to screen the Tox21 compound library. The cytotoxicity of the Tox21 compound library against the PPARd-bla cell line was tested in parallel by measuring the cell viability using CellTiter-Glo assay (Promega, Madison, WI) in the same wells.
# Tox21 Assay Protocol Summary: PPARd-bla cells were dispensed at 3000 cells/6uL/well in 1536-well black wall/clear bottom plates using a Multidrop Combi (Thermo Fisher Scientific, Waltham, MA) dispenser. After the assay plates were incubated at 37 C and 5% CO2 for 5 h, 23 nL of compounds dissolved in DMSO, positive controls or DMSO only was transferred to the assay plate by a Pintool station (Kalypsys, San Diego, CA). The assay plates were incubated at 37C for 17 h. After 1 uL of LiveBLAzerTM B/G FRET substrate was added using a Bioraptr Flying Reagent Dispenser (FRD) workstation (Beckman Coulter, Indianapolis, IN, USA), the plates were incubated at room temperature for 2 h, and fluorescence intensity was measured by an Envision plate reader (PerkinElmer, Shelton, CT). For cell viability readout that measures cytotoxicity, 3 ul/well of CellTiter-Glo reagent was added into the assay plates using a Bioraptr FRD. After 30 min incubation at room temperature, the luminescence intensity in the plates was measured using a ViewLux plate reader (PerkinElmer).
# Potency is the fitted concentration of half-maximal effect.
SMILES,Potency,"activity change, negative = cytotoxicity [%]"
COC(=O)C1CCC(C(=O)OC)CC1 (stereo not given),inactive,–
O=c1cc[nH]c(=O)[nH]1,inactive,–
CC(C)CC(C)CC(O)CC(C)C (stereo not given),inactive,–
CCN(CC)CCOC(=O)c1ccc(N)cc1,inactive,–
CCN1CCCC1=O,inactive,–
CCOCCO,inactive,–
NC(=O)N/N=C/c1ccc([N+](=O)[O-])o1,inactive,–
NC(=O)c1ccc([N+](=O)[O-])cc1Cl,inactive,–
O=C(O)CN(CC(=O)O)CC(=O)O,inactive,–
COC(=O)c1ccc(O)cc1,inactive,–
O=[N+]([O-])c1ccc(O)cc1,inactive,–
O=c1c(-c2ccc(O)cc2)coc2cc(O)cc(O)c12,inactive,–
CCCCNC(=O)NS(=O)(=O)c1ccc(N)cc1,inactive,–
CN/C(=C\[N+](=O)[O-])NCCSCc1ccc(CN(C)C)o1,inactive,–
CCc1cc(C(N)=S)ccn1,inactive,–
CCCCC/C(C=O)=C\c1ccccc1,inactive,–
CCn1cc(C(=O)O)c(=O)c2ccc(C)nc21,inactive,–
Cc1c(N(C)C)c(=O)n(-c2ccccc2)n1C,inactive,–
COc1ccc(O)cc1,inactive,–
Oc1cccc(O)c1,inactive,–

SMILES,Potency,"activity change, negative = cytotoxicity [%]"
C1CNCCN1,inactive,–
OC[C@@H](O)[C@@H](O)[C@H](O)[C@H](O)CO,inactive,–
Cc1cccc2ccccc12,inactive,–
NC(N)=NC(N)=NCCc1ccccc1,inactive,–
COc1cc(O)c(C(=O)c2ccccc2)cc1S(=O)(=O)O,inactive,–
OCCCc1ccccc1,inactive,–
CC(C)(C)CC(C)(C)c1ccc(O)c(-n2nc3ccccc3n2)c1,49.7 µM (active) and 49 µM (active),–
Cc1c(N(C)CS(=O)(=O)O)c(=O)n(-c2ccccc2)n1C,inactive,–
COCC(C)N (stereo not given),inactive,–
CO[C@H]1C=CO[C@@]2(C)Oc3c(C)c(O)c4c(O)c(c(/C=N/N5CCN(C)CC5)c(O)c4c3C2=O)NC(=O)/C(C)=C\C=C[C@H](C)[C@H](O)[C@@H](C)[C@@H](O)[C@@H](C)[C@H](OC(C)=O)[C@@H]1C,inactive,–
CC1=NN(c2ccccc2)C(=O)C1,inactive,–
C#C[C@]1(O)CC[C@H]2[C@@H]3CCc4cc(O)ccc4[C@H]3CC[C@@]21C,inactive,–
C/C=C/c1ccc(O)c(OC)c1,inactive,–
CN(C)Cc1cc(CN(C)C)c(O)c(CN(C)C)c1,–,-1.07
CCCCCCCCCCCCCCCCCC(=O)OCC(O)CO (stereo not given),inactive,–
O=C(OCc1ccccc1)c1ccccc1,inactive,–
C=CCOC(=O)CC(C)C,inactive,–
C=CC(=O)NC(C)(C)CS(=O)(=O)O,inactive,–
COc1cc2c(c(OC)c1OC)-c1ccc(OC)c(=O)cc1[C@@H](NC(C)=O)CC2,inactive,–
CC(C)(C)NCC(O)c1ccc(O)c(CO)c1 (stereo not given),inactive,–
